Compound activity: PubChem, National Center for Advancing Translational Sciences (NCATS)
Shown are actives, neighbours in structure and some others; about 7% of the full set was active somewhere.
DRD3 antagonist – qHTS of D3 Dopamine Receptor Antagonist: qHTS; D3R cells, DiscoveRx beta-arrestin luminescence, antagonist mode; stronger effect = lower value; max response, negative = inhibition, %; D(3) dopamine receptor (Homo sapiens), P35462; 360,000 compounds, 2.5% hits; in the data active means max response below about -50%; inconclusive means no clear call, values can overlap the other calls; further: on the % scale 0 is the no-effect control and ±100 the full control effect
Target sequence (P35462 whole entry, looked up): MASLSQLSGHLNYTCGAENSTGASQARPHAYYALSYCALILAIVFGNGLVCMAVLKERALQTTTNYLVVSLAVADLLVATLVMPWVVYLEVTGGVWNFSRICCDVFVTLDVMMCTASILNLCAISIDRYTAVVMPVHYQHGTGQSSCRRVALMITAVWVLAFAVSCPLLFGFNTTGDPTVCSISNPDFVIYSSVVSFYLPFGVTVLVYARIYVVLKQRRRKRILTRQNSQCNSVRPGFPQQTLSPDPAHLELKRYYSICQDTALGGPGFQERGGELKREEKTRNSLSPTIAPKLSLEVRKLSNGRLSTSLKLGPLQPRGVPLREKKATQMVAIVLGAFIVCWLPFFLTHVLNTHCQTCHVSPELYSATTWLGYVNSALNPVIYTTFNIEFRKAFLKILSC
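Cells plated overnight at 1500 cells/well, then exposed to library compounds with dopamine controls for 90 minutes at 37 degrees C. DiscoveRx reagent added for 30–60 minutes at room temperature; luminescence read, quantitative HTS format.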
D3 ag – qHTS of D3 Dopamine Receptor Agonist: qHTS; D3R DiscoveRx beta-arrestin cells, luminescence, 90 min; max activation, %; 410,000 compounds, 0.58% hits; AID 652048, 2013; in the data active means max activation above about 30%; further: 0% is about no effect
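Cells at 1500/well, incubated overnight, then treated with pinned compounds (dopamine as control) for 90 min at 37 degrees C. DiscoveRx reagent added for 30 - 60 minutes at room temperature; luminescence read.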
S2 tox – Viability Counterscreen for Primary qHTS for Inhibitors of ATXN expression; Potency, µM (top dose mostly 56.7 µM), usual class: cytotoxic; 400,000 compounds, 0.49% hits; S2 cells (HEK-293 line with an ATXN2-luciferase reporter) viability, CellTiter-Fluor protease fluorescence, 24 h; further: potency means the concentration at half of the fitted maximal effect; nearly all actives have a fitted effect of over 40% in size
a7 integrin act – qHTS for Activators of Integrin-Mediated Alleviation for Muscular Dystrophy | alpha7betagal myoblasts, beta-gal FDG fluorescence, 48 h | Potency, µM (titrated, usually from 38.3 µM), for inactives: top-dose activation, actives largely listed as activators | 350,000 compounds, 0.064% hits | AID 624291, 2012;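 further: potency means the concentration at half of the fitted maximal effect; 100% = response of the positive control SU9516; nearly all actives have a fitted effect of over 60% in size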
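Alpha7betagal+/- myoblasts (passage 13) were plated 16-24 hr, then exposed to compounds (1:260 dilution of DMSO stock) for 48 hours at 37C. After MPER lysis, β-galactosidase reporter activity was read as FDG fluorescence (ex 480/em 540) after 30 minutes.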
ATXN2 expr inh – Primary qHTS for Inhibitors of ATXN expression; HEK-293 ATXN2-luciferase reporter, luminescence, 24 h; Potency, µM (titrated, usually from 57 µM), for the others: top-dose activity change, negative = inhibition, hits mostly inhibitors; 360,000 compounds, 0.72% hits; further: potency means the concentration at half of the fitted maximal effect; on the % scale 0 is the no-effect control and ±100 the full control effect; nearly all actives have a fitted effect of over 55% in size
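ATXN2-luciferase reporter cells (luciferase flanked by upstream and downstream ATXN2 gene portions) were treated 24 h at 37 °C with compounds at up to 57 uM. SteadyGlo luminescence gave expression; GF-AFC fluorescence gave viability.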
IL-1B inflam inh – qHTS for Inhibitors of Inflammasome Signaling: IL-1-beta AlphaLISA Primary Screen; AID 743279, 2014; activity change, % at 57.5 µM; 360,000 compounds, 4.7% hits; THP-1 LPS/ATP IL-1B secretion, AlphaLISA, 16 h; stronger effect = lower value; in the data active means activity change below about -50%; inconclusive means mostly about -30% to -49%; further: on the % scale 0 is the no-effect control and ±100 the full control effect
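THP-1 cells pretreated 1 hr with compounds (up to 57.5 uM final), then stimulated with LPS (250 ng/mL final) plus ATP (1.25 mM final); secreted IL-1B measured by AlphaLISA after 16 hr, decreased signal indicating inhibition.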
Starred values were filed as active, the others as inactive; i = inactive; ? = inconclusive; . = no result shown; [ ] = remark or other dose. Unless noted, the call rests on the fitted dose curve; in most records, active means well fitted curve in the direction sought with a large enough effect; inconclusive means small, poorly fitted or top-dose-only effect, or another doubt; inactive means no such curve, though single readings can be large; an effect the other way counts as inactive or inconclusive.

SMILES	DRD3 antagonist	D3 ag	S2 tox	a7 integrin act	ATXN2 expr inh	IL-1B inflam inh
CC(C)n1cnc2c(NCc3ccccc3)cc(N[C@H](C)CO)cc21	?	-11.1	0.891µM*	-44.8%	1.12µM*	109.8
CN(C)C(=O)c1cccc(-c2cnc3c(NC=O)cc(-c4ccccc4Cl)cn23)c1	8.0	12.6	11.2µM*	.	-23.8%	-53.3*
CSc1ccc(CCNC(=O)c2cnc3c(C)cccn3c2=O)cc1	.	-5.8	i	.	20.2%	.
CCN(CC)c1ccc(NC(=O)c2cnn3c(C(F)F)cc(-c4ccccc4)nc23)cc1	.	-11.5	.	.	.	.
Cc1cc(C)cc(Cn2cc(CN3CC(N4CCSCC4)CS3(=O)=O)nn2)c1 (centres undefined)	-54.5*	-1.3	i	.	10.5%	-19.8
Cc1ccccc1-c1cnc(C(O)c2c(C)cccc2C)[nH]1 (centres undefined)	-52.3*	-14.8	i	.	-1.7%	-12.2
CCC[C@@H](CNC)NC[C@H](Cc1ccccc1)NCCCCc1ccccc1	12.7	0.0	.	-46.0%	25.1µM*	-70.2*
COc1nc(-c2ccccc2)cc(-c2ccc(OC)c(OC)c2)n1	54.9	98.3*	i	19.8%	0.2%	-18.8
COc1ccc(NC(=O)NCCN2CCN(c3cccc(Cl)c3)CC2)cc1	-58.4*	-10.0	i	-15.7%	-20.3%	-15.2
Cc1ccc([N+](=O)[O-])c(OCCN2CCCCCC2)c1	-90.1*	-14.5	i	-5.8%	1.8%	0.0
CC(C)CC(OC(=O)c1cccs1)C(=O)NCC1CCCO1 (centres undefined)	-23.7	-6.2	i	25.9%	3.2%	7.7
CC(C)(C)c1ccc(SC2=C[C@@]3(O)CC[C@@H](O)[C@@](Sc4ccc(C(C)(C)C)cc4)(C2=O)[C@H]3O)cc1	23.4	7.8	.	.	-17.7%	-89.6*
COc1ccc(Br)cc1CN(C)CC(=O)Nc1cccc(S(N)(=O)=O)c1	-0.6	-10.6	?	-11.1%	1.2%	17.4
CN1CCN(CCCNC(=O)c2ccc(/C=C3\Oc4ccccc4N(Cc4ccccc4F)C3=O)cc2)CC1	0.0	-12.8	20µM*	-52.7%	.	61.4
CCN1CCN(c2cc(C)c3cc(NC(=S)N4CC(C)CC(C)C4)ccc3n2)CC1 (centres undefined)	-13.3	-13.8	?	-37.9%	-36.3%	-89.1*
CCN(CC)S(=O)(=O)c1ccc(N2CCN(c3ccccc3O)CC2)nc1	5.6	6.6	i	-47.5%	-30.0%	-5.0
CN(C)c1ccc(-c2nnn(CC(=O)Nc3ccccc3N3CCOCC3)n2)cc1	37.3	15.3	?	-24.5%	-22.6%	-77.0*
CCCCN(CCCC)c1ncnc2c1cnn2-c1cccc(C)c1	.	-12.0	i	.	8.3%	.
CC(=O)c1c(C)[nH]c(C(=O)COC(=O)c2ccc(C)s2)c1C	38.2	38.7*	i	0.0%	10.3%	20.1
COc1ccc2cc(S(=O)(=O)N3CCCCC3)ccc2c1S(=O)(=O)N1CCCCC1	-9.6	-5.2	i	-1.8%	-34.7%	-14.4
Cc1ccc(C)c(NC(=O)CCC(=O)NNC(=O)C(c2ccccc2)c2ccccc2)c1	22.2	-1.8	i	6.4%	-2.8%	5.3
COc1ccc(NC(=O)c2cc(-c3cc(F)ccc3OCC3CCCO3)n[nH]2)c(C)c1 (centres undefined)	45.8	13.4	i	.	-29.4%	-65.7*
COCCNC(=O)C(OC(=O)c1ccco1)c1ccc(OC)cc1 (centres undefined)	8.2	1.9	i	?	0.3%	-3.9
Cc1nonc1OCCN1CCN(c2ccccc2[N+](=O)[O-])CC1	-58.2*	-9.0	i	12.6%	-8.5%	0.0
O=c1cc(CSc2nnc(NC3CCCCC3)s2)nc2sccn12	12.7	-0.1	i	?	-0.3%	38.0
SMILES	DRD3 antagonist	D3 ag	S2 tox	a7 integrin act	ATXN2 expr inh	IL-1B inflam inh
CC(C)Cn1nc(NC(=O)c2cccc(Cl)c2)c2cc3ccccc3nc21	.	-9.0	.	.	-16.2%	.
CCCCCCCCCn1c2c(c(=N)c3c1CCC3)CCC2	-55.6*	-3.3	?	-60.1%	2µM*	-96.9*
N#C/C(=C(/O)COC(=O)CSc1ccc(Cl)cc1)c1nc2ccccc2[nH]1	-8.9	-6.7	14.1µM*	-51.5%	28.2µM*	-102.0*
CC(C)(C)NC(=O)C(c1ccc(F)cc1)N(CC1CCCO1)C(=O)c1csnn1 (centres undefined)	1.9	2.6	i	7.7%	-0.7%	7.6
COc1ccc(-c2csc(C3=C(O)CN(C(C)C)C3=N)n2)cc1OC	4.2	22.8	i	-18.6%	2.6%	-75.6*
COc1cccc(CNC(=O)c2cc(Sc3cccc(Cl)c3)nc3ccccc23)c1	.	4.2	i	.	12.2%	.
Cc1ccc(C)c(C(=O)OCC(=O)Nc2cccc(S(=O)(=O)NC3=NCCCCC3)c2)c1	-11.4	-11.0	i	-21.6%	-16.3%	-68.7*
COc1ccc(-c2csc3ncnc(N4CCN(S(=O)(=O)c5ccc(C(C)=O)cc5)CC4)c23)cc1	-8.5	3.5	i	-47.8%	-17.0%	-74.2*
CC(C)Cc1ccc(C(C)C(=O)Nc2ccccc2O)cc1 (centres undefined)	-21.6	-7.2	i	-44.9%	-36.4%	-94.6*
CCN(c1ccccc1)S(=O)(=O)c1ccc2ccccc2c1	-16.0	-5.2	i	-13.8%	6.3%	6.9
CCCC(=O)OC1=CN(Cc2ccccc2)S(=O)(=O)c2ccccc21	.	-0.2	i	.	1.1%	.
Brc1ccc([C@H]2C=C[C@H]3CCCN4CC[C@H]2[C@@H]3[C@]42CO2)cc1	-22.7	-7.4	i	.	-29.6%	?
NS(=O)(=O)c1ccc(N2N=C(c3ccccc3)CC2c2ccc(F)cc2)cc1 (centres undefined)	9.5	1.3	i	-20.8%	?	-61.2*
COc1ccc2cc(C(=O)COC(=O)COc3ccc4c(C)cc(=O)oc4c3)ccc2c1	-2.6	0.3	i	10.6%	-10.1%	-5.1
Cn1c(C(=O)NCCN2CCN(Cc3ccccc3)CC2)cc2c(=O)n(C)c3ccccc3c21	-93.1*	-13.6	i	0.0%	-6.3%	19.4
CCC1(CC)C(=O)C2=C3C1[C@H](C(=O)OC)C=C(C(=O)OC)C[C@H]3n1c(=O)n(-c3ccccc3)c(=O)n1[C@H]2C (some centres undefined)	40.9	7.1	?	-6.4%	-2.3%	-1.5
CC1(C(=O)NCCc2ccccc2)Cc2c(-c3cccc(C(F)(F)F)c3)ccnc2O1 (centres undefined)	?	-5.1	?	.	-5.3%	56.2
NC(=O)C1(N2CCCCC2)CCN(Cc2ccc(F)cc2)CC1	-88.4*	-27.7	i	-7.8%[7.66 µM]	-3.6%	7.8
O=C(CCl)N1CCCC1c1ccc2c(c1)OCCO2 (centres undefined)	-7.6	4.5	.	0.0%	?	-102.5*
